# Data reported in PubChem BioAssay AID2314 (National Center for Advancing Translational Sciences (NCATS), 2010).
# Several values for one entry are separate records, joined by “and”; a condition that tells them apart may be missing. Identical values can stand only once. The campaign covered roughly 300,000 compounds. About 37,000 (12%) were called active. No stated cut-off is given here; in the data, active means max response mostly above about 13% (no sharp cut-off); inactive means mostly below about 14%. The full list was thinned out, with actives kept by preference.
# Test: Cycloheximide Counterscreen for Small Molecule Inhibitors of Shiga Toxin; further: read at 38.3 µM for the half of the compounds with a filed dose; 0% is about no effect
# Details: cell reporter, cycloheximide protein synthesis inhibition counterscreen; hits give high values
row,Compound,max response
1,CCC(C)N(C)C1CCN(C(=S)Nc2ccc(OC)cc2)CC1 (configuration not stated),2.11% (inactive)
2,COc1ccc(C(=O)OCC(=O)NCCCc2ccccc2)cc1OC,0.591% (inactive)
3,O=C(CSc1nc2nccnc2c(=O)n1Cc1cccs1)Nc1ccccc1F,18.8% (inactive)
4,CC(=O)c1c(Nc2ccccc2)sc(C(=O)c2ccccc2)c1C,0.579% (inactive)
5,C#C[C@]1(O)CC[C@H]2[C@@H]3CCC4=CC(=O)CC[C@@H]4[C@H]3CC[C@@]21CC,-12.5% (inactive) and -2.99% (inactive) and -5.94% (inactive)
6,O=C(/C=C/c1ccco1)Nc1cccc(-c2nc3ccccc3[nH]2)c1,51.8% (active)
7,O=C1CCC(=O)N(O)CCCCCNC(=O)CCC(=O)N(O)CCCCCNC(=O)CCC(=O)N(O)CCCCCN1,-3.2% (inactive)
8,CCOc1ccc(NCCC(=O)c2ccc3c(c2)OCO3)cc1,14.4% (active)
9,Fc1ccc(CSc2nnc(-c3cc4c(s3)-c3ccccc3CC4)o2)cc1,1.49% (inactive)
10,CCOC(=O)c1ccc(NC(=O)c2nc[nH]c2C(=O)N[C@@H](CCCCNC(=O)OC(C)(C)C)C(=O)OC(C)(C)C)cc1,-6.86% (inactive)
11,Cc1ccc(C(=O)/C=C/c2c(C)nn(-c3ccccc3)c2Cl)cc1,37.8% (active)
12,Cc1cccc(CSc2ccc(-c3cccs3)nn2)c1,35% (active)
13,COc1ccc(OC)c(CNC(=O)Cn2nc(C)c3c(C)n(-c4ccc(C)cc4)nc3c2=O)c1,2.16% (inactive)
14,COc1ccc(C(=O)NC2CC(C)(C)Cc3c2cnn3-c2ccccc2C)o1 (configuration not stated),-0.937% (inactive)
15,Cc1cccc(OC(=O)c2sc3ncn(C)c(=O)c3c2C)c1,32.8% (active)
16,CCn1c2ccccc2c2cc(NC(=O)C/C(C)=N/NC(=O)c3ccccc3N)ccc21,39.3% (active)
17,CS(=O)(=O)c1ccc2nc(NC(=O)C3C4C=CC(C4)C3C(=O)O)sc2c1 (configuration not stated),2.94% (inactive)
18,Cc1sc2ncnc(Sc3nc4ccccc4s3)c2c1C,-3.1% (inactive)
19,Fc1ccc(-c2csc(-c3ccc(C4SCCS4)cc3)n2)cc1F,8.6% (inactive)
20,CCOc1nc(-c2ccc(OC)cc2)ccc1-c1noc(-c2cc(OC)c(OC)c(OC)c2)n1,8.08% (inactive)
21,O=c1[nH]nc(CSCc2ccccc2Cl)[nH]1,-2.59% (inactive)

row,Compound,max response
1,NC(=O)c1cc(-c2cccnc2)nc2ccc(Br)cc12,0.502% (inactive)
2,Cc1ccc(-c2csc(N(Cc3ccco3)C(=O)c3cccs3)n2)cc1,16.7% (active)
3,COc1ccc(C(C)NC(=S)NC2CCCCC2)cc1OC (configuration not stated),-2.46% (inactive)
4,COc1ccccc1C(=O)N/C(=C/c1ccco1)C(=O)Nc1ccc(C(=O)O)cc1,-3.58% (inactive)
5,Cc1c(Cl)c([N+](=O)[O-])nn1CC(=O)NCCCN1CCOCC1,-1.84% (inactive)
6,O=C1c2ccccc2-c2ncnc3c(N4CCOCC4)cc(N4CCOCC4)c1c23,-4.86% (inactive)
7,C=CCc1ccccc1OCC(O)CN1CCN(CCO)CC1 (configuration not stated),-1.25% (inactive)
8,COc1ccccc1Nc1cc(C(=O)NCCCN(C)C2CCCCC2)c2ccccc2n1,-15.5% (inactive)
9,Cc1cccc(NC(=S)Nc2ccc(Br)cc2)c1,18.4% (inactive)
10,COc1cc(/C=C2\CCCc3c2nc2ccccc2c3C(=O)O)cc(Cl)c1O,4.53% (inactive)
11,Cc1ccc(C(=O)NC(=S)Nc2ccc(N3CCOCC3)cc2)cc1,13.6% (inactive)
12,Cn1c(SCC(=O)c2cccs2)nnc1-c1ccco1,29.8% (active)
13,CS(=O)(=O)N(CC(=O)N1CCN(c2cccc(Cl)c2)CC1)c1ccccc1,-1.4% (inactive)
14,COc1ccc(CN2CC(C(=O)NC3CCCCC3)CC2=O)cc1 (configuration not stated),-2% (inactive)
15,NC(=O)C1(C(N)=O)OC1c1ccc(Cl)cc1Cl (configuration not stated),-2.97% (inactive)
16,CC1CCN(c2ccc(C(=O)NCc3ccc4c(c3)OCO4)cc2[N+](=O)[O-])CC1,-5.58% (inactive)
17,COc1ccc(C(=O)NCCCN2CCOCC2)cc1Br,0.527% (inactive)
18,CCc1ccc(NC2Nc3cc(C)nn3S2)cc1 (configuration not stated),49.2% (active)
19,Cc1c(S(=O)(=O)NC(C)c2ccccc2)c(=O)n(C)c(=O)n1C (configuration not stated),1.11% (inactive)
20,O=S1(=O)CCN(Cc2ccccc2Cl)CC1,-2.05% (inactive)
21,Cc1cc(C(=O)N/N=C/c2ccccc2[N+](=O)[O-])c(C)o1,35% (active)

row,Compound,max response
1,Nc1nonc1-n1nnc(C(=O)N/N=C/c2ccc(Cl)cc2)c1-c1ccc2c(c1)OCO2,-1.92% (inactive)
2,CSc1nc2sc3c(c2c(=O)[nH]1)CCc1ccccc1-3,-2.09% (inactive)
3,O=C(CCOc1ccccc1)NCc1ccccc1,-2.09% (inactive)
4,COC(=O)Nc1nc2ccc(Sc3ccccc3)cc2[nH]1,27.6% (active)
5,CCCc1ccc(OCC(O)CN2CCN(C(=O)OCC)CC2)cc1 (configuration not stated),-3.42% (inactive)
6,COc1ccc(/C=C/c2c(-c3cccc(C)c3)oc3ccc(-c4ccc5c(c4)OCO5)cc23)cc1,-3.1% (inactive)
7,Cc1ccc(NC(=O)C(CC(=O)O)C2CCCO2)c(C)c1 (configuration not stated),-2.11% (inactive)
8,CC(=O)N(C)c1ccc(NC(=O)Nc2cccc3ccccc23)cc1,33% (active)
9,Cc1snc(SCc2c(F)cccc2Cl)c1C#N,-2.84% (inactive)
10,COc1cccc(N(CC(=O)Nc2cccc(F)c2)S(C)(=O)=O)c1,-5.13% (inactive)
11,Cc1nn2c3ccccc3nc2n(C)c1=O,-2.2% (inactive)
12,COc1ccc(-c2cc(=O)oc3cc(OCC(=O)N(C)C4CCS(=O)(=O)C4)ccc23)cc1 (configuration not stated),3.93% (inactive)
13,COc1ccc(-c2cc(C(F)(F)F)nc(SCC(=O)Nc3ccc4c(c3)OCO4)n2)cc1OC,0.778% (inactive)
14,COC(=O)c1ccc(CSc2ccc3nnc(-c4ccccc4)n3n2)o1,15.3% (inactive)
15,Cc1csc(Nc2ccc(Cl)cc2)[n+]1-c1ccc(Cl)cc1,8.25% (inactive)
16,CC[C@]1(c2ccccc2OC)C(=O)N(C(=O)OC)N1C(=O)OC,29.1% (active)
17,COC(=O)c1ccc(NC(=S)NN2CCOCC2)cc1,20.6% (active)
18,OC(CNCc1ccc(Cl)c(Cl)c1)c1ccccc1 (configuration not stated),9.74% (inactive)
19,O=C(CCN1C(=O)c2ccccc2C1=O)Nc1cccc(F)c1,-3.51% (inactive)
20,CC(=O)NS(=O)(=O)c1ccc(N/C(N)=N/c2nc(C)cc(C)n2)cc1,-0.472% (inactive)
